Data on 40 compounds can be found in PubChem BioAssay (NCI).

This is part of a sample that, as a whole, favours compounds with a hit. Of some 79,000 tested, about 15% had one in any assay. Calls of active or inactive are those of the source. No stated cut-off is given here; in the data, active means growth inhibition above about 70%; inactive means the rest.

A short description of this test: NCI Yeast Anticancer Drug Screen. Data for the sgs1 mgt1 strain (AID 161).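 Further: 0% = growth of cultures given vehicle only.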 Conditions: S. cerevisiae sgs1 mgt1 strain, at 50.0 µM, active compounds read high. The method, then:
Growth inhibition of yeast strains with defined genetic alterations is measured as a screen for potential anti-cancer activity. Selected strains with alterations in DNA damage repair or cell cycle control were exposed to compounds and growth inhibition was measured relative to vehicle treated controls. The strain used in this assay is sgs1 mgt1
`CN(N)/N=N/c1nc[nH]c1[N+](=O)[O-]`: the growth inhibition is -2.6% (inactive).

Take `CC1CN1P(=O)(N1CCCC1)N1CC1C` (stereo not given): the growth inhibition was -20.3% (inactive).

As to `C#CCOCC(O)C[As](=O)(O)c1cccc(Cl)c1` (stereo not given), the growth inhibition was 7.9% (inactive). Next, `NC(N)=NC(N)=Nc1ccc(Cl)cc1`: 3.45% (inactive). Next, `CCCCCCCCCCCCCCCCP(=O)(O)OP(=O)(O)OCC1OC(n2cnc3c(N)ncnc32)C(O)C1O` (stereo not given): 88.2% (active).

Turning to `CC(C)N[C@@H]1CCC[C@H]1O`, the growth inhibition was -17.1% (inactive). For `O=NN(c1ccccc1)c1ccccc1` the value was -8.6% (inactive); for `C[n+]1ccc(/C=C\c2ccc(N(CCCl)CCCl)cc2)c2ccccc21`, 4% (inactive); for `O=[N+]([O-])c1ccc(/C=C/c2cc(Cl)ccc2S(=O)(=O)F)c(Cl)c1`, 6.8% (inactive). Next, `C/C=C(/C)C(=O)O[C@H]1CC[C@@]2(C)[C@@H]3CC[C@H]4[C@]5(O)C[C@H](O)[C@@]6(O)[C@@H](CN7C[C@@H](C)CC[C@H]7[C@@]6(C)O)[C@]5(O)C[C@@]42O[C@@]13O`: 18% (inactive). Turning to `NNC(=O)NNC(=O)NN`, the growth inhibition is -12.3% (inactive). For the compound `O=NNc1ncc([N+](=O)[O-])cn1`, the growth inhibition is -5.9% (inactive). For `CC1=C(C)C(=O)O[C@@H]([C@](C)(O)[C@]2(O)CC[C@@]3(O)[C@@H]4C[C@H](O)[C@]5(O)[C@@H](O)C=CC(=O)[C@]5(C)[C@H]4CC[C@]23C)C1` the value was 7.1% (inactive); for `CC(=O)OC(C)(C)/C=C/C(=O)[C@](C)(O)[C@H]1[C@H](O)C[C@@]2(C)[C@@H]3CC=C4[C@@H](C=C(O)C(=O)C4(C)C)[C@]3(C)C(=O)C[C@]12C`, -14.6% (inactive); for `Cn1cnc([N+](=O)[O-])c1C(=O)O` (tested in a mixture with another compound), -6.65% (inactive). For `c1cc[c]([Hg][S]c2nc3ccccc3s2)cc1` the value was -6.05% (inactive). For `N#Cc1ccc(Cl)cc1` the value was 6.25% (inactive); for `CCCCN1CCC2(C)c3cc(O)ccc3CC1C2CC` (stereo not given), 4.4% (inactive). For `CCC1CC[Si](C)(C)CC12C(=O)NC(=O)NC2=O` (stereo not given), the growth inhibition is 11.5% (inactive). Next, `S=C(N/N=C\c1cccc(I)c1)NC1CN2CCC1CC2` (stereo not given): 14.4% (inactive); `Cc1ccc(-n2c(=O)[nH]c3ccccc3c2=O)cc1[N+](=O)[O-]`: 33% (inactive). For `O=[N+]([O-])c1ccc(CI)cc1` the value was 36.6% (inactive); for `c1ccc2c(C3NCCc4[nH]cnc43)cccc2c1` (stereo not given), -9.45% (inactive); for `CC(=O)CC(C)C(=O)O` (stereo not given) (tested in a mixture with another compound), -16.6% (inactive).

In the case of `CCCCCCCC(=O)[O-].N.N.N.N.N.[Co+3].[O-][Cl+3]([O-])([O-])[O-]`, the growth inhibition is -46.8% (inactive). In the case of `CCOc1ccc(/C=C/c2cc(OC)c(OC)c(OC)c2)cc1`, the growth inhibition is -23.8% (inactive). With `N#CCN(CC#N)[N+](=O)[O-]`, the growth inhibition was -14.2% (inactive). For `CCC1(O)C(=O)OCc2c1cc1n(c2=O)Cc2cc3cc(N)ccc3nc2-1` (stereo not given) the value was 77.5% (active). For `C/C=C1/CN2CCC1CC2C(O)c1ccnc2ccc(OCCO)cc12` (stereo not given) the value was -2.35% (inactive); for `Cc1ccc2cc3c(ccc4ccccc43)c3c2c1CC3`, -2.75% (inactive). For `N#CC(C#N)=Cc1ccccc1C(=O)O` the value was -12.3% (inactive). For the compound `N/C(=N\NS(=O)(=O)c1ccccc1)N[N+](=O)[O-]`, the growth inhibition is 7.05% (inactive). Next, `CC(=O)O[C@H]1CC[C@]2(C)[C@H]3CC[C@]4(C)[C@@H](OC(C)=O)CC[C@H]4[C@@H]3[C@H](C=O)[C@]2(O)C1`: -8.6% (inactive). Next, `O=C(O)CCCO`: -23.9% (inactive). Next, `CO[C@@]12[C@@H]3N[C@@H]3CN1C1=C(C(=O)C(Nc3ccc(O)cc3C)=C(C)C1=O)[C@@H]2COC(N)=O`: 20% (inactive); `CC12CCC3C(CCC4=CC(O)CCC43C=O)C1(O)CCC2c1ccc(=O)oc1` (stereo not given): 18.1% (inactive); `O=C(CBr)OCCOC(=O)CBr`: -8.5% (inactive). Take `NC(C/C=C/P(=O)(O)O)C(=O)O` (stereo not given): the growth inhibition is -14.8% (inactive).

Take `CC1(C)OCC(CO)(Nc2nc(N3CC3)nc(N3CC3)n2)CO1`: the growth inhibition was 3.3% (inactive). Regarding `CN1C(=O)C2(c3ccccc31)C1CC3C(CO1)C1C2C3(CO)CN1C#N` (stereo not given), the growth inhibition was -39.2% (inactive).
